Measured values published in PubChem BioAssay.

Test: S. cerevisiae RM11-1a growth modifiers, primary screen, strain RM11-1a, OD600, basal, 24 h (AID 1177);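 also: cultures grown under basal conditions with no added stressor; test concentration not given here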
Details: OD600, 24 h, higher = more signal, called active from +8 up or from −8 down

z-score, inactive:
COCCOC(=O)N1C(=O)[C@@]2(c3cc(C#CCC(C(=O)OC)C(=O)OC)ccc31)[C@H](C(N)=O)[C@H]1C(=O)O[C@H](c3ccccc3)[C@H](c3ccccc3)N1[C@@H]2c1ccccc1OCCO -0.243
C=C(COC)/C(=C/C[C@@H](OC(C)=O)c1cccc(OCCO)c1)c1cnc2ccccc2c1 0.179
CC(C)[Si](C#Cc1ccccc1)(O[C@H](c1ccccc1)c1cn(Cc2ccccc2)nn1)C(C)C -0.282
C[C@]1(C(=O)O)c2ccccc2C(=O)N(Cc2cc(C(F)(F)F)cc(C(F)(F)F)c2)[C@H]1c1ccc(CO)cc1 -0.161
[N-]=[N+]=NCc1ccccc1[C@H]1OC(c2ccc(OCCCO)cc2)=N[C@@]1(CCS(=O)(=O)c1ccccc1)C(=O)NCCN1CCOCC1 -0.199
C=CC[C@@]1(C(=O)NCCCOC)N=C(c2ccc(OCCCO)cc2)O[C@@H]1c1ccccc1CN=[N+]=[N-] -0.343
CC(=O)NCCCC[C@@H]1NC(=O)[C@H]2C[C@@H](C(=O)O)[C@@H](c3cccc(OCCO)c3)N2C1=O -0.587
C=CCNC(=O)[C@H]1[C@@H]2C(=O)O[C@@H](c3ccccc3)[C@@H](c3ccccc3)N2[C@@H](c2ccc(O)cc2)[C@]12C(=O)Nc1ccccc12 1.76
Cc1ccc(S[C@]2(C(=O)NC(C)C)CC(=O)N(Cc3ccccc3)[C@@H]2c2ccc(CO)cc2I)cc1 -0.101
COC(=O)c1ccc(OC)c(/C=C\CC(OC(=O)c2ccncc2)c2ccccc2)c1 (stereo not given) -2.69
COc1ccc([Si](C)(C)[C@H]2[C@H](CC(=O)N(CCO)Cc3ccccc3)O[C@@]3(C(=O)N(Cc4ccc(N5C(=O)c6cccc7cccc5c67)cc4)c4ccccc43)[C@@H]2C)cc1 2.45
C=C(C)C1CN([C@H](CO)c2ccccc2)C(=O)/C1=C\c1ccccc1 (stereo not given in full) 0.119
C[N+](C)(C)CCCC[C@@H]1NC(=O)[C@H]2C[C@@H](C(=O)NCCCCCN)[C@@H](c3ccc(O)cc3)N2C1=O -0.683
CC(=O)NCCCC[C@@H]1NC(=O)[C@H]2C[C@@H](C(=O)NCCCCCN)[C@@H](c3ccc(O)cc3)N2C1=O 1.08
O=C1c2ccccc2[C@](Cc2ccccc2I)(C(=O)NCCN2CCOCC2)[C@H](c2ccc(CO)cc2)N1Cc1ccccc1C(F)(F)F -0.538
CCOC(=O)C[C@H]1[C@H](OC(=O)c2ccc(-c3ccccc3)cc2)[C@@H](NC(=O)c2ccc(-c3ccccc3)cc2)c2cc(OCCCO)ccc2N1C(=O)c1ccccc1 0.795
COC(=O)C1=CC(CCCO)=CC(c2ccc(CN3CCCC3)cc2)N(C)C=C1C(=O)OC (stereo not given) 0.326
CCCC1(C(=O)OC)C=C2C(=C(C(C)C)C(=O)C2C)CN1 (stereo not given) 0.391
C=CCOC(=O)[C@H]1[C@@H]2C(=O)O[C@@H](c3ccccc3)[C@@H](c3ccccc3)N2[C@@H](c2ccc(OCCOC(=O)[C@H]3C[C@H]4C(=O)NCC(=O)N4[C@H]3c3cccc(OCCO)c3)cc2)[C@]12C(=O)Nc1ccc(I)cc12 1.5
C=CCNC(=O)[C@H]1[C@@H]2C(=O)O[C@@H](c3ccccc3)[C@@H](c3ccccc3)N2[C@@H](c2ccc(O)cc2)[C@]12C(=O)N(C(=O)OCCOC)c1ccc(C#Cc3ccc(OC)cc3)cc12 0.539
CS(=O)(=O)CCOC(=O)C1=CC(CCCO)=CC(C2CC2)N(Cc2sc3ccccc3c2Cl)C=C1C(=O)OCCS(C)(=O)=O (stereo not given) 0.155
CC(C)(C)OC(=O)CC[C@@]1(C(=O)N2CCOCC2)N=C(c2ccc(OCCCO)cc2)O[C@@H]1c1ccccc1CN=[N+]=[N-] -0.423
CN1C(=O)C2C=CC(C(O)c3ccc(I)cc3)N(N(c3ccccc3)c3ccccc3)C2C1=O (stereo not given) 0.67
CC(C)(C)OC(=O)N1[C@@H](C=C(Br)Br)COC1(C)C -1.65
CCCN1C(=O)[C@@]2(c3ccc([N+](=O)[O-])cc3)CC(=O)N(C3CCCCC3)[C@@H]2c2ccc(CO)cc21 1.89
C=CCNC(=O)[C@H]1[C@@H]2C(=O)O[C@@H](c3ccccc3)[C@@H](c3ccccc3)N2[C@@H](c2ccc(OCCO)cc2)[C@]12C(=O)N(C(=O)OCCOC)c1ccc(C#CCC(C(=O)OC)C(=O)OC)cc12 2.76
CN1C(=O)C2C=CC(C(O)COCc3ccccc3)N(Nc3ccc([N+](=O)[O-])cc3[N+](=O)[O-])C2C1=O (stereo not given) 0.288
COC(=O)C1=CC(c2ccc(CO)cc2)=CC(C2CC2)N(Cc2cc3c(cc2Br)OCO3)C=C1C(=O)OC (stereo not given) -0.069
C=CC[C@H](O)c1ccc(O)c(F)c1 -0.498
COc1ccc(C(O)C2C=CC3C(=O)N(c4ccccc4)C(=O)C3N2Nc2ccccc2F)c2ccccc12 (stereo not given) -0.0824
C=C(COC)C(=O)CC[C@@H](OC(=O)c1ccccc1-c1ccccc1C(=O)O)c1ccccc1OCCO -0.341
COC(=O)C(CC#Cc1ccc2c(c1)[C@]1(C(=O)N2)[C@H](C(=O)N2CCCCCCC2)[C@H]2C(=O)O[C@H](c3ccccc3)[C@H](c3ccccc3)N2[C@@H]1c1ccc(OCCO)cc1)C(=O)OC 0.415
C[C@H]1C2[C@H](Cc3ccccc3)NC(=O)[C@]23C(=O)N[C@@H](Cc2ccccc2)C(=O)N2CCC[C@H]2C(=O)NC/C=C/CC/C=C/C3[C@@H]2O[C@]12C (stereo not given in full) -0.0615
CCCC[C@@H](O)C1=C(C)Cn2c(=O)n(-c3ccccc3)c(=O)n2[C@H]1CO -1.88
CC(C)c1ccc(NN2C(C(O)C3CCCCC3)C=CC3C(=O)N(c4ccccc4)C(=O)C32)cc1 (stereo not given) 0.409
